According to PubChem BioAssay AID393 (SGCOxCompounds, 2006):
Calls of active or inactive are those of the source. No rule for the calls is given here.

These compounds were tested against Serine/threonine-protein kinase pim-1 (Homo sapiens) (UniProt P11309) (assay: PIM1 kinase ligand binding by thermal shift, biophysical, human, melting temperature shift (AID 393)). Conditions: Thermal shift assay, hits give high values; at 10 µM, protein 2 µM, buffer 10 mM PIPES, pH 6.5, NaCl 150 mM unless noted.
Serine/threonine-protein kinase pim-1 (Homo sapiens), sequence (P11309 whole entry, looked up): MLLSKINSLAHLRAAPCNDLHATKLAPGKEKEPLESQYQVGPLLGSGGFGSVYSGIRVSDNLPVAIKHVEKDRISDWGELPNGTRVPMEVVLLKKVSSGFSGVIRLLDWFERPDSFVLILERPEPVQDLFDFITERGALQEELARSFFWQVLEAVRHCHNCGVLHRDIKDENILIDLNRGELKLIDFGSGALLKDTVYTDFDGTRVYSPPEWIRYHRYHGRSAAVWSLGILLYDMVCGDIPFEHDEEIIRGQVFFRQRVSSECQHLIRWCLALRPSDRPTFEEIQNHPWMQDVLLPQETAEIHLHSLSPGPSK

Tm shift, active:
CC(=O)c1cccc(-c2cnc3ccc(N[C@H](CO)C(C)C)nn23)c1 7.4 Celsius
Clc1cccc(Nc2ccn3ncc(-c4ccsc4)c3n2)c1 3.99 Celsius [at 10 µM, protein 2 µM, buffer 25 mM HEPES, pH 7.5, NaCl 250 mM]
Nc1cc2ncnc(Nc3cccc(Br)c3)c2cc1N 3.4 Celsius [at 10 µM, protein 2 µM, buffer 10 mM Na Citrate, pH 6.5, NaCl 150 mM]
Oc1cccc(-c2cnc3ccc(NC4CCOCC4)nn23)c1 3.66 Celsius
c1csc(-c2cnc3ccc(NCC4CC4)nn23)c1 4.75 Celsius [at 5 µM, protein 1 µM, buffer 10 mM HEPES]
CC(C)[C@@H](CO)Nc1ccc2ncc(-c3cccc(C(F)(F)F)c3)n2n1 8.83 Celsius
O=C(O)c1cccc(-c2cnc3ccc(NC4CCOCC4)nn23)c1 9.27 Celsius
N=C(N)SCCCn1cc(C2=C(c3c[nH]c4ccccc34)C(=O)NC2=O)c2ccccc21 10.7 Celsius [at 10 µM, protein 2 µM, buffer 10 mM Na Citrate, pH 6.5, NaCl 150 mM]
O=S(=O)(c1cccc2c(Cl)cccc12)N1CCCNCC1 3.27 Celsius [at 10 µM, protein 3 µM, buffer 10 mM HEPES]
O=c1cc(-c2ccc(O)cc2)oc2cc(O)cc(O)c12 3.4 Celsius [at 10 µM, protein 2 µM, buffer 10 mM Na Citrate, pH 6.5, NaCl 150 mM]
